Experimental data: PMC5540273 (PLoS ONE, 2017)

Assays:
Settings in all cases: concentration: 1 μM, replicates: in singlicate; n = 1
[1] = test system: TYK2(JH2domain-pseudokinase)
[2] = test system: TYRO3
[3] = test system: ULK1
[4] = test system: ULK2
[5] = test system: ULK3
[6] = test system: T1, VEGFR2
T1 construct: gene KDR

[7] = test system: T2, VPS34
T2 construct: gene PIK3C3

[8] = test system: VRK2
[9] = test system: WEE1
[10] = test system: WEE2
[11] = test system: WNK1
[12] = test system: WNK2
[13] = test system: WNK3
[14] = test system: WNK4
[15] = test system: T3, YANK1
T3 construct: gene STK32A

[16] = test system: T4, YANK2
T4 construct: gene STK32B

[17] = test system: T5, YANK3
T5 construct: gene STK32C

[18] = test system: T6, YES
T6 construct: gene YES1

[19] = test system: T7, YSK1
T7 construct: gene STK25

[20] = test system: T8, YSK4
T8 construct: gene MAP3K19
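Also: KINOMEscan kinase panel screen.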

Row | Structure (SMILES) | %Inh [1] [%] | %Inh [2] [%] | %Inh [3] [%] | %Inh [4] [%] | %Inh [5] [%] | %Inh [6] [%] | %Inh [7] [%] | %Inh [8] [%] | %Inh [9] [%] | %Inh [10] [%] | %Inh [11] [%] | %Inh [12] [%] | %Inh [13] [%] | %Inh [14] [%] | %Inh [15] [%] | %Inh [16] [%] | %Inh [17] [%] | %Inh [18] [%] | %Inh [19] [%] | %Inh [20] [%]
1 | Cl.Cl.NCC(NCc1ccc(-c2ccnc3[nH]ccc23)s1)c1ccccc1 (centres unmarked) [GSK1321565] | 43 | 0 | 67 | 9 | 15 | 17 | 7 | 20 | 13 | 0 | 0 | 11 | 26 | 0 | 0 | 0 | 0 | 0 | 0 | 99.3
2 | CCc1ccc(-c2ccc3c(c2)-c2c(cnn2C)S(=O)(=O)N3C)cc1 | 0 | 5 | 0 | 0 | 0 | 14 | 45 | 7 | 0 | 0 | 0 | 5 | 0 | 0 | 1 | 0 | 0 | 0 | 7 | 7
3 | CCn1c(-c2nonc2N)nc2c(C#CC(C)(C)O)ncc(OCCCCN)c21.O=C(O)C(F)(F)F.O=C(O)C(F)(F)F [GSK507274] | 29 | 2 | 54 | 32 | 12 | 0 | 34 | 0 | 10 | 14 | 19 | 0 | 21 | 3 | 31 | 0 | 24 | 16 | 0 | 99.4
4 | Nc1ncc(-c2cccnc2)c2scc(-c3ccc4c(c3)CCN4C(=O)Cc3ccccc3)c12 [GSK683281] | 0 | 15 | 7 | 0 | 10 | 30 | 29 | 0 | 22 | 17 | 17 | 28 | 12 | 0 | 21 | 10 | 29 | 28 | 27 | 46
5 | Cc1cccc(NC(=O)Nc2ccc(Oc3ncnc4ccn(C)c34)cc2)c1 | 0 | 0 | 0 | 0 | 2 | 99.7 | 0 | 0 | 0 | 0 | 0 | 0 | 0 | 0 | 0 | 0 | 31 | 0 | 0 | 97.1
6 | COc1cc(Nc2ncc3c(C)nc(-c4cc5ccccc5[nH]4)n3n2)cc(OC)c1OC [GW869516] | 82 | 32 | 48 | 51 | 20 | 0 | 0 | 0 | 36 | 85 | 0 | 0 | 0 | 0 | 0 | 0 | 0 | 47 | 0 | 0
7 | COc1cccc(C2=C(Nc3ccc(Cl)c(C(=O)O)c3)C(=O)NC2=O)c1 [SB-390769] | 100 | 0 | 100 | 100 | 100 | 0 | 0 | 31 | 14 | 0 | 100 | 8 | 100 | 43 | 100 | 7 | 0 | 8 | 0 | 100
8 | Cc1ccc(S(=O)(=O)Nc2ccc(Nc3nccc(Nc4cccc5[nH]ncc45)n3)cc2)cc1 [GSK581271] | 93.6 | 0 | 19 | 0 | 38 | 0 | 60 | 0 | 6 | 8 | 4 | 0 | 26 | 16 | 0 | 0 | 3 | 30 | 13 | 67
9 | C[C@@H](Oc1cc(-n2cnc3cc(-c4ccnc(NCCS(C)(=O)=O)c4)ccc32)sc1C(N)=O)c1ccccc1Cl [GSK907232] | 0 | 4 | 25 | 0 | 14 | 28 | 60 | 0 | 43 | 25 | 37 | 80 | 88 | 37 | 6 | 0 | 32 | 47 | 14 | 96.7
10 | O=c1[nH]cc(-c2ccc(N3CCOCC3)cc2)c2sc(-c3cn[nH]c3)cc12 [GSK2276055] | 64 | 0 | 0 | 0 | 9 | 17 | 0 | 0 | 4 | 0 | 7 | 1 | 8 | 0 | 8 | 0 | 16 | 0 | 26 | 98.1
11 | CN(C)Cc1ccc(-c2ccc3c(Nc4ccc(Oc5ccccn5)cc4)ccnc3c2)o1 [GW567148] | 18 | 38 | 19 | 0 | 5 | 17 | 0 | 4 | 0 | 2 | 17 | 14 | 46 | 19 | 0 | 0 | 20 | 64 | 0 | 30
12 | COCCOCCOc1cc2ncc3c4ccc(C#N)cc4[nH]c3c2cc1OC | 41 | 8 | 79 | 99.4 | 65 | 0 | 0 | 9 | 3 | 15 | 0 | 0 | 0 | 0 | 0 | 0 | 0 | 13 | 0 | 93.7
13 | COC(=O)Nc1nc2ccc(Oc3ccc(NC(=O)Nc4cc(C(F)(F)F)ccc4F)cc3)cc2n1C.Cl [GW692089] | 18 | 0 | 0 | 0 | 0 | 43 | 0 | 56 | 2 | 0 | 0 | 0 | 46 | 28 | 0 | 19 | 0 | 0 | 0 | 36
14 | Nc1n[nH]c2cnc(-c3ccccc3)cc12 [SB-642124] | 85 | 9 | 50 | 22 | 35 | 0 | 0 | 35 | 19 | 0 | 8 | 2 | 33 | 38 | 12 | 0 | 17 | 24 | 1 | 95.9
15 | O=C(Nc1cccc(-c2nn3ccccc3c2-c2ccnc(Nc3cccc(C(F)(F)F)c3)n2)c1)c1c(F)cccc1F [GSK292658] | 0 | 67 | 31 | 9 | 5 | 8 | 0 | 0 | 0 | 0 | 5 | 15 | 0 | 27 | 12 | 7 | 23 | 95.2 | 0 | 0
16 | Cl.Cl.NCC(NC(=O)c1cc(-c2ccccc2)c(-c2ccnc3[nH]ccc23)s1)c1ccccc1 (centres unmarked) [GSK1321561] | 2 | 0 | 8 | 0 | 9 | 0 | 6 | 0 | 17 | 0 | 5 | 100 | 3 | 5 | 48 | 35 | 1 | 41 | 0 | 73
